Experiment [1] in a line: blockers of polyQ-driven CASP3 activation – cell-based (AID 1583). The following applies: polyglutamine-induced caspase-3 activation, cell assay; stronger effect = higher value;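 tested at 10 µM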.
A short description of experiment [2]: yeast 75Q aggregation reduction – 75Q-TubU reporter (AID 1593). Particulars: Yeast 75Q polyglutamine aggregation reporter.
Experiment [3] can be described thus: restoration of touch response, mutant HTT neurons – whole organism, C. elegans mechanosensory neurons, N-terminal huntingtin (AID 1599). Particulars: C. elegans polyQ-huntingtin mechanosensory neurons, stronger effect = higher value.
Experiment [4] is described as follows: blockers of cytochrome c efflux from mitochondria – biochemical, purified mitochondria (AID 1603).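 Also: mouse liver mitochondria challenged with calcium chloride; signal normalized to the plate average as 100%.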 Particulars: stronger effect = lower value.
Experiment [5] can be described thus: polyglutamine aggregate formation blockers (AID 1604). The following applies: polyglutamine-induced protein aggregation inhibition assay; stronger effect = higher value; tested at 2.5 µM.
A short description of experiment [6]: glutamate transport activators, MN-1 cells, MN-1 cell line (AID 1612).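 Also: tested at 1 µM final; 0% = mean of DMSO vehicle wells on each plate; positive means more glutamate uptake than control and negative means less.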 Particulars: MN-1 motor neuron cells, stronger effect = higher value.
Experiment [7] can be described thus: GFP-Q80 aggregate reduction, neuronal-like cells, cell-based, NGF-treated PC12, GFPQ80 (AID 1614).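 Also: lower means fewer inclusions and 0 means no inclusions at all.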 The following applies: PC12 NGF-treated GFP-polyQ80 inclusion reduction.
A short description of experiment [8]: 75Q-TubH aggregate inhibition, S. cerevisiae, yeast (AID 1616). Particulars: S. cerevisiae 75Q-TubH polyglutamine aggregation suppression; stronger effect = higher value.
Experiment [9] is described as follows: P. berghei load reduction in hepatocytes – cell-based, HepG2, luciferase luminescence, HepG2 viability, primary screen (AID 624349; in the data active = parasite load remaining mostly below about 12%, no sharp cut-off; inactive = mostly above about 10%;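 also: 100% = mean of DMSO negative control wells on the same plate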). The following applies: P. berghei liver stage in HepG2, luciferase luminescence, concentration not given here; parasite load remaining: stronger effect = lower value; viability: measured here: HepG2 viability without parasites.
For experiment [10], the target named is 6-phosphogluconate dehydrogenase, decarboxylating (Homo sapiens) (UniProt P52209). The experiment in a line: inhibition of human phosphogluconate dehydrogenase – biochemical, recombinant enzyme, NADPH absorbance, primary screen (AID 1159550). Particulars: recombinant 6PGD, NADPH absorbance 341 nm; at 10 µM; stronger effect = higher value.
The nature of experiment [11]: EMT-state selective cytotoxicity in co-culture – imaging, PC-3E GFP, TEM4-18 mCherry, primary screen (AID 1345086;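 active = compounds killing one labelled cell type while sparing the other, by normalised counts and ratio limits, not self-fluorescent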;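 as to all read-outs here: cells exposed to compound for 72 h before imaging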;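 as to red/green cell ratio (normalised): normalised mesenchymal count divided by normalised epithelial count so high means epithelial killing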). Particulars: PC-3E GFP / TEM4-18 mCherry co-culture, imaging cell counts, at 1 µM; for red/green cell ratio (normalised): actives lie on both sides.
Experiment [12] deals with Aerobactin synthetase IucA (Klebsiella pneumoniae hvKP1). Put plainly: IucA enzyme inhibition, primary screen, biochemical, Spectrum library (AID 1346200; call rule not given here;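 also: 100% = wells without compound and 0% = wells lacking enzyme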). Particulars: malachite green pyrophosphate, A620, at 8 µM, stronger effect = lower value.
In experiment [13] the target is Mitogen-activated protein kinase 7 (Homo sapiens) (UniProt Q13164). The experiment in a line: Gal4-ERK5 driven luciferase induction – cell-based, HTS, primary screen (AID 1508626;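 active = luciferase signal above three times the same-plate solvent-only control wells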;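 also: luciferase driven by Gal4-ERK5 fusion binding five Gal4 sites before minimal TATA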). The following applies: HeLa Gal4-ERK5 transactivation, 18 h, at 5 µM, stronger effect = higher value.
A short description of experiment [14]: MELAS cybrid and Rieske KO viability enhancers – cell-based, MELAS cybrids, Rieske KO mouse fibroblasts, CellTiter-Glo, primary screen (AID 1508586;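 active = mean z-score across replicates of 1.96 or higher in either the MELAS or the Rieske mutant cell line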;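 also: z relative to plate mean and SD of compound and empty wells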). Particulars: low glucose.
For experiment [15], the target named is NAD(+) hydrolase SARM1 (Homo sapiens) (UniProt Q6SZW1). The experiment in a line: blocking NAD cleavage by SARM1 SAM-TIR – cell lysate, NAD-Glo luminescence (AID 1508614;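 active = compound whose remaining NAD level is above about 45 nM, limit read from the data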;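 also: higher remaining NAD means stronger inhibition of SARM1 NADase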). The following applies: SAM-TIR HEK293T lysate NADase, at 1 µM, stronger effect = higher value.
Experiment [16] in a line: galactose survival enhancers in mitochondrial complex I cybrids – cell-based, galactose medium, ATP luminescence, primary screen (AID 1645843;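 active = z-score of at least 1.8 in each of two replicates, scored against plate mean and spread of sample wells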;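 also: positive z means more ATP and so rescue of galactose-driven cybrid death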). The following applies: complex I mutant cybrid cells, 72 h, stronger effect = higher value.
For experiment [17], the target named is ATP-dependent translocase ABCB1 (Homo sapiens) (UniProt P08183). The experiment in a line: P-glycoprotein substrate transport blockade – cell-based (AID 377; in the data active = fluorescence slope change above about 50%). Particulars: MDR1-expressing cells, fluorescent substrate accumulation slope; stronger effect = higher value; concentration not given here.
A short description of experiment [18]: compounds altering viability of human ES cells (AID 493140; call rule not given here;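 also: cells exposed to compounds for four days before counting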). The following applies: human embryonic stem cell survival screen; stronger effect = higher value.
Experiment [19] relates to Aerobactin synthetase IucA (Klebsiella pneumoniae, hypervirulent). The experiment in a line: biochemical IucA inhibition screen of LOPAC library by absorbance (AID 1346212; call rule not given here;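 also: 100% = no compound wells and 0% = no enzyme wells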). The following applies: IucA enzyme assay, absorbance (OD) readout; stronger effect = lower value;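 tested at 8 µM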.
Experiment [20] in a line: viability loss with induced miR-34 in A549 – imaging, A549 dox-inducible miR-34, nuclei and caspase counts, primary screen (AID 1347080;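 active = compounds whose cell count with miR-34 switched on is under 0.7 times the count with it off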). The following applies: A549 miR-34 inducible, Hoechst nuclei count, 48 h.
Where [21] appears, read: measured here: epithelial PC-3E GFP cell survival.
Where [22] appears, read: measured here: mesenchymal TEM4-18 mCherry cell survival.
Where [23] appears, read: MELAS cybrid survival, CellTiter-Glo 48 h, stronger effect = higher value.
The mark [24] stands for this setting: Rieske KO mouse fibroblast survival, CellTiter-Glo 72 h.

“And” between values parts separate entries of the source, which are not always exact repeats. Equal entries are not always repeated. Records with an inconclusive call do not appear. For part of these data: Results with a measured potency or affinity are listed apart. The source made the active and inactive calls.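 The calls were made as follows, unless noted: active = at least 20% inhibition of 6-phosphogluconate dehydrogenase activity; inactive = the rest.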

Mitogen-activated protein kinase 7 (Homo sapiens), sequence (Q13164 whole entry, looked up, the tested form may be a part): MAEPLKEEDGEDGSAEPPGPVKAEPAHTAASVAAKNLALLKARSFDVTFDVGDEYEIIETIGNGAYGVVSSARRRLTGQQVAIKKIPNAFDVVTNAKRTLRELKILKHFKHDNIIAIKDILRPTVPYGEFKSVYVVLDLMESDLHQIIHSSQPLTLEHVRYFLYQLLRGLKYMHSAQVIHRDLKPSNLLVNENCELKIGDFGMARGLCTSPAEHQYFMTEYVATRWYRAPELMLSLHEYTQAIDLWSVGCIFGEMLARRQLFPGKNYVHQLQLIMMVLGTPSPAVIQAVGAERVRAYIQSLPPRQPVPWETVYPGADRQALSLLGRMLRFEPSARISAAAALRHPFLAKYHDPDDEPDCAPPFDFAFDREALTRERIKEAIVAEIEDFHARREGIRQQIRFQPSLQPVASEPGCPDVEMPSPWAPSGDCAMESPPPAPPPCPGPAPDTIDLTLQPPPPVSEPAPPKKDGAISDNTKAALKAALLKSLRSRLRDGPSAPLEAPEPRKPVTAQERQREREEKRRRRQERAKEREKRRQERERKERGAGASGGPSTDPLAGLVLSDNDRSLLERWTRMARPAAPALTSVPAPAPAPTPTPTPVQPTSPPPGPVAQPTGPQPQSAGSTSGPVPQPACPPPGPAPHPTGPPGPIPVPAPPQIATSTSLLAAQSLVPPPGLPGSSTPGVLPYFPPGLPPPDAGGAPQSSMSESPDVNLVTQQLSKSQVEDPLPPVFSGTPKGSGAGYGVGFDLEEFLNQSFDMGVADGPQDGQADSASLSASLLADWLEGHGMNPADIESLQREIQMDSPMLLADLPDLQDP
NAD(+) hydrolase SARM1 (Homo sapiens), sequence (Q6SZW1 whole entry, looked up): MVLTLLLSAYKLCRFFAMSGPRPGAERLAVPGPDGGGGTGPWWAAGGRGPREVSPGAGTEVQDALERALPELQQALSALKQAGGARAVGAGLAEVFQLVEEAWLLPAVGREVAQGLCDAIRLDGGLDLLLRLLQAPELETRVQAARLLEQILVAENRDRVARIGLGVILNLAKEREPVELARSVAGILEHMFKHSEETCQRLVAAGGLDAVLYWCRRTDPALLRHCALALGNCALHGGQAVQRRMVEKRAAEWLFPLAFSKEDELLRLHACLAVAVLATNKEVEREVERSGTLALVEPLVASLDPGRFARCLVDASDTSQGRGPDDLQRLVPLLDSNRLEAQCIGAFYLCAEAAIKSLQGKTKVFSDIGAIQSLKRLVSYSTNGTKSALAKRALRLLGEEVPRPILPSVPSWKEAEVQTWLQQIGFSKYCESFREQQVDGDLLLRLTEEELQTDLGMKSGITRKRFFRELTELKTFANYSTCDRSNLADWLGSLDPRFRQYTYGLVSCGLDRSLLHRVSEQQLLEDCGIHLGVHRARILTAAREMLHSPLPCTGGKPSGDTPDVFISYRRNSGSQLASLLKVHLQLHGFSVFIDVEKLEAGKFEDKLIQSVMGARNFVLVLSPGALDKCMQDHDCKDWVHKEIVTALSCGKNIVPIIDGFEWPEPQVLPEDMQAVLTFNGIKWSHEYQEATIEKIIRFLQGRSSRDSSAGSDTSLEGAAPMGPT
6-phosphogluconate dehydrogenase, decarboxylating (Homo sapiens), sequence (P52209 whole entry, looked up): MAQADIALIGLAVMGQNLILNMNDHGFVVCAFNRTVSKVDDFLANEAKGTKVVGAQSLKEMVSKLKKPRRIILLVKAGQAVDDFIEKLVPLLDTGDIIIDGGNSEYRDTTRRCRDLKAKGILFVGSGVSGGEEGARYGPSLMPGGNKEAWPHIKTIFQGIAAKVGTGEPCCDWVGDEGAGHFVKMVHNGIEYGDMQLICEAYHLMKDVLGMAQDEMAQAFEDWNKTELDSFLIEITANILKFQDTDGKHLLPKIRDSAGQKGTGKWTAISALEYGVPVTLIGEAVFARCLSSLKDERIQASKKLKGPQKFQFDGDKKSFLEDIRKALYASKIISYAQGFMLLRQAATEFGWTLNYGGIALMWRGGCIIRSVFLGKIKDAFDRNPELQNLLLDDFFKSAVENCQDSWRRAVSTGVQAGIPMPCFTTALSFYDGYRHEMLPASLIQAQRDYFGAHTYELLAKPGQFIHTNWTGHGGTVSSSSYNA
ATP-dependent translocase ABCB1 (Homo sapiens), sequence (P08183 whole entry, looked up): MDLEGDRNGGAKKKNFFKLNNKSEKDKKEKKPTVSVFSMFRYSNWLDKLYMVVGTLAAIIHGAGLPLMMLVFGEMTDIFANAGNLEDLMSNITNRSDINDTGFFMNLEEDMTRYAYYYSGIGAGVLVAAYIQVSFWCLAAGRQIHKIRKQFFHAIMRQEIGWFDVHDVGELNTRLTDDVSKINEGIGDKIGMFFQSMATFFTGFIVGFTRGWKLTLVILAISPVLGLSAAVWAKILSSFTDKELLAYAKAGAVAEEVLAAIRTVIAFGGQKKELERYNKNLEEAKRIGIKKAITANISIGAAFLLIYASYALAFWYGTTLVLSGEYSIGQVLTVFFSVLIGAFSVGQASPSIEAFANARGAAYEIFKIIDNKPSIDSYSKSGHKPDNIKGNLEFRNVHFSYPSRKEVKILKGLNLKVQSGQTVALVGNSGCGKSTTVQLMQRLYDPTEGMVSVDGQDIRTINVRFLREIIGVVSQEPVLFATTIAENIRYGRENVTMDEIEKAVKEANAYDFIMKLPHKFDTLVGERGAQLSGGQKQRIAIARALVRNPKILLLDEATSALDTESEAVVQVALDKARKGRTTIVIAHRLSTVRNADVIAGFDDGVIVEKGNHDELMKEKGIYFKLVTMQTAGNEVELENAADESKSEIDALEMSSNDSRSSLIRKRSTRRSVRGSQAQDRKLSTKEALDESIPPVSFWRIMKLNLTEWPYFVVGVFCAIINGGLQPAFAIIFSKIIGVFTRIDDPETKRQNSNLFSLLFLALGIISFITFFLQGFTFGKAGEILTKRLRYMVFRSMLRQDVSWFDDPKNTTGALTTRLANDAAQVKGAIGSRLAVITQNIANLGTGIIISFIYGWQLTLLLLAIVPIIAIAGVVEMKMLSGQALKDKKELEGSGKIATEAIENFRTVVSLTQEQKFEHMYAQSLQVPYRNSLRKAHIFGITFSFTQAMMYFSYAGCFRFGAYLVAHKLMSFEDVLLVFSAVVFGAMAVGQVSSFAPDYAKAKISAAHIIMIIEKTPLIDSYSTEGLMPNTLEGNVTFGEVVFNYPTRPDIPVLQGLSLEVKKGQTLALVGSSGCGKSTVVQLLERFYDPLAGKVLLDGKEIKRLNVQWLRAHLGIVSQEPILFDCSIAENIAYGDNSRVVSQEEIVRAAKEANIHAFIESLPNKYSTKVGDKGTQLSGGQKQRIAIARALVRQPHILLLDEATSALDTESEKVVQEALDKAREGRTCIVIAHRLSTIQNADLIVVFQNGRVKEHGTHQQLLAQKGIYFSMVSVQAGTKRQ

Regarding `O=c1ccc2cc(O[C@@H]3O[C@H](CO)[C@@H](O)[C@H](O)[C@H]3O)c(O)cc2o1`, the inhibition is -24.4% in experiment [1] and -2.58% (inactive) in experiment [10]. The compound further had a score in experiment [2] of 1.12. The compound further came in with a rescue above control in experiment [3] of -7.81. The cytochrome c release ratio in experiment [4] is 0.85. Besides, the inhibition of aggregation in experiment [5] was 54.9%. Moreover, the glutamate uptake change in experiment [6] worked out at 18.9%. The compound also came in with an inclusion score in [7] of 2. The compound further yielded an aggregation suppression score in experiment [8] of 1. In addition, the parasite load remaining in experiment [9] is 71.6% (inactive). Moreover, the viability in experiment [9] came to 71.7%. Further, the red/green cell ratio (normalised) in [11] is 1.25 (inactive); in [11] (counts scaled to control wells, 1 = unselective), 0.97 (inactive). Further, the normalised cell number in experiment [11] (setting [21]) is 0.87 and 1.04; in experiment [11] (setting [22]), 1.09 and 1. Moreover, in experiment [12], the activity remaining is 95.9% (inactive). Besides, the luciferase signal in experiment [13] is 92 AU (inactive).
On to `CC(C)CC(N(C)C)C1(c2ccc(Cl)cc2)CCC1` (centres undefined), for which, in experiment [10], the inhibition was 14.3% (inactive). For the same compound, the red/green cell ratio (normalised) in experiment [11] is 1.04 (inactive). Further, the normalised cell number in [11] (setting [21]) was 0.98; in experiment [11] (setting [22]), 1.02. Further, the activity remaining in [12] is 121% (inactive). Besides, the z-score in experiment [14] (setting [23]) is 0.37 (inactive) and 0.394 (inactive); in experiment [14] (setting [24]), 0.153 and 0.475; in experiment [16], -1.39 (inactive) and -1.34 (inactive) and -2.03 (inactive). In addition, the remaining NAD in experiment [15] is 10 nM (inactive). Moreover, in [13], the luciferase signal is 60 AU (inactive).
As for `CC[C@@]1(O)C(=O)OCc2c1cc1n(c2=O)Cc2cc3ccccc3nc2-1`, in experiment [17], the fluorescence slope change was 24.5% (inactive). Moreover, the figures for the inhibition in experiment [1] and in experiment [10] were -22.8% and 3.3% (inactive), respectively. This compound also had a score in experiment [2] of 1.92. For the same compound, in experiment [3], the rescue above control was determined as 0. Besides, the cytochrome c release ratio in experiment [4] was 0.94. The inhibition of aggregation in [5] is -7.84%. For the same compound, in [6], the glutamate uptake change was -25.7%. Besides, the aggregation suppression score in [8] was determined as 1.49. Moreover, in experiment [18], the survival is 0.833 (inactive). Besides, in experiment [11], the red/green cell ratio (normalised) was 1.07 (inactive). Further, the values for the normalised cell number in experiment [11] (setting [21]) and in experiment [11] (setting [22]) were 0.28 and 0.3, respectively. Besides, in experiment [12], the activity remaining was 107% (inactive). In experiment [19], the remaining activity was 90% (inactive). In addition, the z-score in experiment [14] (setting [23]) was -0.725 (inactive) and -0.263 (inactive) and -1.18 (inactive); in [14] (setting [24]), 0.467 and -0.232 and -0.237; in [16], -0.96 (inactive) and -0.91 (inactive) and -2.17 (inactive). Further, in [13], the luciferase signal was 28 AU (inactive).
In the case of `C=C[C@H]1CN2CC[C@H]1C[C@@H]2[C@@H](O)c1ccnc2ccccc12`, in experiment [9], the parasite load remaining is 63% (inactive). For the same compound, the viability in experiment [9] amounted to 116%. In addition, the inhibition in [10] was -5.19% (inactive). The fold change in experiment [20] (stronger effect = lower value, cell number ratio, induced over uninduced) is 0.868 (inactive); in experiment [20] (measured here: relative caspase fold change +Dox/-Dox) it was 1.48. Also, the cell count amounted to 8930 in [20] (measured here: total cells with miR-34 induction, stronger effect = lower value) and 10300 in experiment [20] (measured here: total cells without miR-34 induction). The remaining NAD in [15] was 10 nM (inactive). Further, the luciferase signal in experiment [13] is 40 AU (inactive).
Take `CC(=O)O[C@H]1CC[C@@]2(C)[C@@H](CC[C@@H]3[C@@H]2CC[C@]2(C)C(=O)CC[C@@H]32)C1`: the inhibition in experiment [10] was 0.969% (inactive).
Take `CC[C@@H](CO)NC(=O)[C@@H]1C=C2c3cccc4[nH]cc(c34)C[C@H]2N(C)C1`: the inhibition is 8.64% in experiment [1] and 10.6% (inactive) in experiment [10]. Besides, the score in experiment [2] came out at 1.38. Also, the rescue above control in experiment [3] was 4.84. Also, the cytochrome c release ratio in experiment [4] is 0.5. Besides, the inhibition of aggregation in [5] is 24.4%. The glutamate uptake change in experiment [6] stood at 12.4%. In experiment [7], this compound returned an inclusion score of 2. The compound also displayed an aggregation suppression score in [8] of 1.32. In addition, in experiment [9], the parasite load remaining was 65.8% (inactive) and 65.3% (inactive) and 59.9% (inactive). Further, in experiment [9], the viability is 103% and 77.1% and 98.3%. Further, in experiment [11], the red/green cell ratio (normalised) was 0.98 (inactive). Also, the normalised cell number in experiment [11] (setting [21]) amounted to 0.88; in [11] (setting [22]) it was 0.87. Besides, the activity remaining in [12] was 97% (inactive). For the same compound, the remaining activity in [19] was 107% (inactive). Further, the z-score was 0.332 (inactive) in [14] (setting [23]); 0.352 in experiment [14] (setting [24]); 0.87 (inactive) and -0.035 (inactive) in experiment [16]. In experiment [15], the remaining NAD was 10 nM (inactive). The luciferase signal in experiment [13] was 60 AU (inactive).
Turning to `Cc1c(O)c(C(=O)CC(C)C)c2oc3c(C(=O)CC(C)C)c(O)c(C)c(O)c3c2c1O`, the inhibition in experiment [10] is 0.288% (inactive).
Same read-out and setting: under `CO[C@H]1[C@H](O)[C@H](O[C@H]2CC[C@]3(C)C4CC[C@]5(C)[C@@H](C6=CC(=O)OC6)CC[C@]5(O)C4CC[C@@H]3C2)O[C@@H](C)[C@@H]1O` (some centres undefined) stands 11.3% (inactive).
With `COc1cc2c(cc1OC)[C@@]13CCN4CC5=CCO[C@H]6CC(=O)N2[C@H]1[C@H]6[C@H]5C[C@H]43`, in [9], the parasite load remaining is 80.5% (inactive) and the viability amounted to 63.8%. Besides, the inhibition in [10] was 7.74% (inactive). In addition, the remaining NAD in [15] was 10 nM (inactive). Moreover, the luciferase signal in experiment [13] was 76 AU (inactive).

The values above are taken from PubChem BioAssay.
